Results as given in PubChem BioAssay (Tox21).
A number with no mark means an inactive call. Results filed as inconclusive are left out. Where a call stands in place of a potency, no number is given. Active and inactive are the calls of the source. The call rests on the fitted dose curve.

Experiments:
[1] = molecular target: Acetylcholinesterase (Homo sapiens) (UniProt P22303); test: Acetylcholinesterase (AChE) small molecule antagonists: colormetric cell-based qHTS assay (AID 1347395); further: nearly all actives have a fitted effect of over 30% in size; further: potency means the concentration at half of the fitted maximal effect
Chain of Acetylcholinesterase (Homo sapiens) (P22303 whole entry, looked up): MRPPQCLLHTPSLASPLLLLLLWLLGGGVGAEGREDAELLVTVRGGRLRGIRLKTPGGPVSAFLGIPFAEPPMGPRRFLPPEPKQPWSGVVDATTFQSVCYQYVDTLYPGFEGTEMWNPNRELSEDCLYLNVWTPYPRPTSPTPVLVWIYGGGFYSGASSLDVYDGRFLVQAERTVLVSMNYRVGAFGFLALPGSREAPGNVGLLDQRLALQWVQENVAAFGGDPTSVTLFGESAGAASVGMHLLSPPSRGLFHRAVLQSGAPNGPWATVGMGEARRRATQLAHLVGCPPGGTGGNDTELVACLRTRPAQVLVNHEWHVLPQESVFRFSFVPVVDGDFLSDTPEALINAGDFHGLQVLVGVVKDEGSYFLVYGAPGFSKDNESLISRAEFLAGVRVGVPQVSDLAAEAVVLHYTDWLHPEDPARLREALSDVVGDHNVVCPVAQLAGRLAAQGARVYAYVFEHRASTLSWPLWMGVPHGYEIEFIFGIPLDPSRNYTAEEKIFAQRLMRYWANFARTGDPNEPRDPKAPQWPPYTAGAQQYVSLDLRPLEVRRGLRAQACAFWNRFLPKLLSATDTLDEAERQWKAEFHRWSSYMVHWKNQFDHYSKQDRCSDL
Summary of the method: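 SH-SY5Y cells; cpd 30 min 37 C; + DTNB/acetylthiocholine, 90 min 37 C; colorimetric thiocholine read; qHTS.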

[2] = molecular target: Acetylcholinesterase (Homo sapiens) (UniProt P22303); test: Acetylcholinesterase (AChE) small molecule antagonists: enzyme-based qHTS assay (AID 1347397); conditions: Potency: AChE enzyme activity inhibition; outcome: AChE enzyme activity inhibition; further: nearly all actives have a fitted effect of over 55% in size; further: potency means the concentration at half of the fitted maximal effect
Summary of the method: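 In this quantitative HTS, compounds from the Tox21 10K collection were preincubated 30 min at ambient temperature with recombinant human AChE dispensed at 50 mU/mL. Hydrolysis of acetylthiocholine was then followed for 10 min by DTNB colour development.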

[3] = molecular target: Acetylcholinesterase (Homo sapiens) (UniProt P22303); test: Acetylcholinesterase (AChE) small molecule antagonists: fluorescence cell-based qHTS assay (AID 1347398); conditions: Potency: AChE activity; outcome: AChE activity; further: nearly all actives have a fitted effect of over 50% in size; further: potency means the concentration at half of the fitted maximal effect
Summary of the method: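 Cells (SH-SY5Y) attached overnight, were dosed with compound or DMSO vehicle for 30 min at 37 C, and then incubated 40 min at room temperature with acetylthiocholine and Thiolite Green; green fluorescence indexed AChE activity.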

[4] = molecular target: Acetylcholinesterase (Homo sapiens) (UniProt P22303); test: Acetylcholinesterase (AChE) small molecule antagonists: enzyme-based qHTS assay with human liver microsomes (AID 1347399); conditions: Potency: qHTS inhibition; outcome: qHTS inhibition; further: nearly all actives have a fitted effect of over 60% in size
Summary of the method: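 Recombinant human AChE (50 mU/mL in the enzyme mix) and human liver microsomes (0.25 mg/mL final) were preincubated with compound and NADPH (0.25 mg/mL final) for 30 min at 37 C. Acetylthiocholine/DTNB was then added; thiocholine was read colorimetrically after 10 min at room temperature.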

Row | Structure (SMILES) | Potency [1] | Potency [2] | Potency [3] | Potency [4] | activity, negative = inhibition [1] | activity change, negative = inhibition [2] | activity change, negative = inhibition [3] | activity change, negative = inhibition [4]
1 | Cc1ccsc1C(=CCCN1CCC[C@@H](C(=O)O)C1)c1sccc1C | inactive | inactive | inactive | inactive | – | – | – | –
2 | O=c1cc(-c2ccccc2)oc2ccccc12 | inactive | inactive | inactive | inactive | – | – | – | –
3 | COc1cc(C(=O)NS(=O)(=O)c2ccccc2C)ccc1Cc1cn(C)c2ccc(NC(=O)OC3CCCC3)cc12 | inactive | inactive | inactive | inactive | – | – | – | –
4 | COc1ccc2[nH]cc(CCNC(C)=O)c2c1 | inactive | inactive | inactive | inactive | – | – | – | –
5 | CCCCCCc1ccc(-c2ccc(C#N)cc2)cc1 | inactive | inactive | inactive | inactive | – | – | – | –
6 | CNC(=O)c1c(I)c(NC(=O)CCCCC(=O)Nc2c(I)c(C(=O)O)c(I)c(C(=O)NC)c2I)c(I)c(C(=O)O)c1I | inactive | inactive | inactive | inactive | – | – | – | –
7 | O=[N+]([O-])c1ccc(/C=C/c2ccc([N+](=O)[O-])cc2S(=O)(=O)O)c(S(=O)(=O)O)c1 | inactive | inactive | inactive | inactive | – | – | – | –
8 | COc1cc(C(=S)N2CCOCC2)ccc1O | inactive | inactive | inactive | inactive | – | – | – | –
9 | Cc1ccc(C(C)(C)C)cc1 | inactive | inactive | inactive | inactive | – | – | – | –
10 | CC(C)(CO)[C@@H](O)C(=O)NCCCO | inactive | inactive | inactive | inactive | – | – | – | –
11 | Clc1cc(Cl)nc(Cl)n1 | inactive | inactive | inactive | inactive | – | – | – | –
12 | O=CN(CCO)CCO | inactive | inactive | inactive | inactive | – | – | – | –
13 | CCCCc1nc2cccnc2n1Cc1ccc(-c2ccccc2-c2nnn[nH]2)cc1 | inactive | inactive | inactive | inactive | – | – | – | –
14 | CCCCCCCCSCC | inactive | inactive | inactive | inactive | – | – | – | –
15 | CC1(C)S[C@@H]2[C@H](NC(=O)C(C(=O)O)c3ccccc3)C(=O)N2[C@H]1C(=O)O (stereo not given in full) | inactive | inactive | inactive | inactive | – | – | – | –
16 | CN1CCCC1=O | inactive | inactive | inactive | inactive | – | – | – | –
17 | C/C=C(C)/C=C/C=C(C)C | inactive | inactive | inactive | inactive | – | – | – | –
18 | CC(C)(O)c1ccc(CNC(=O)c2cccnc2Oc2ccc3nonc3c2)cc1 | inactive | inactive | inactive | inactive | – | – | – | –
19 | CSCCC=O | inactive | inactive | inactive | inactive | – | – | – | –
20 | CC1=C(/C=C/C(C)=C/C=C/C(C)=C/C(=O)Nc2ccc(O)cc2)C(C)(C)CCC1 | inactive | inactive | 13.8 µM (active) | inactive | – | – | – | –
21 | Nc1ccc(/C=C/c2ccc(N)cc2S(=O)(=O)O)c(S(=O)(=O)O)c1 | – | – | – | – | -0.352% [at 0.435 µM] | -0.809% [at 0.435 µM] | 2.35% [at 0.439 µM] | -0.084% [at 0.435 µM]
22 | O=C(O)CCC(=O)OC[C@@H](NC(=O)C(Cl)Cl)[C@H](O)c1ccc([N+](=O)[O-])cc1 | inactive | inactive | inactive | inactive | – | – | – | –
23 | Oc1cccc(-c2c3nc(c(-c4cccc(O)c4)c4ccc([nH]4)c(-c4cccc(O)c4)c4nc(c(-c5cccc(O)c5)c5ccc2[nH]5)CC4)C=C3)c1 | inactive | inactive | inactive | inactive | – | – | – | –
24 | CCCCC(CC)COC(=O)/C=C/c1ccc(OC)cc1 (stereo not given) | inactive | inactive | inactive | inactive | – | – | – | –
25 | CCCCCC(CO)CCC (stereo not given) | inactive | inactive | inactive | inactive | – | – | – | –
26 | CN(Cc1cnc2nc(N)nc(N)c2n1)c1ccc(C(=O)N[C@@H](CCC(=O)O)C(=O)O)cc1 | inactive | inactive | inactive | inactive | – | – | – | –
27 | Nc1nc(-c2ccc([N+](=O)[O-])cc2)cs1 | inactive | inactive | inactive | inactive | – | – | – | –
28 | O=C1O[C@@H]2[C@@H](O)[C@H](O)O[C@@H]2[C@H]1O | inactive | inactive | inactive | inactive | – | – | – | –
29 | CC(C)(C)C(=O)OCOP(=O)(COCCn1cnc2c(N)ncnc21)OCOC(=O)C(C)(C)C | 30.9 µM (active) | 38.9 µM (active) | 13.8 µM (active) | inactive | – | – | – | –
30 | CCOC(=O)/C=C/C(=O)O | inactive | inactive | inactive | inactive | – | – | – | –
